Compound activity deposited in PubChem by National Center for Advancing Translational Sciences (NCATS).
Most compounds without a hit are left out; they make up all but 7.7% or so of the library.
RE007 growth inh = less growth of the S. pombe RE007 Vpr strain; S. pombe RE007 Vpr strain, BacTiter-Glo ATP luminescence, 24 h; Potency, µM (titrated, usually from 92.2 µM), hits mostly inhibitors; 0.21% of 360,000 active; active = well fitted falling curve with a large enough effect; inconclusive = small, poorly fitted or top-dose-only effect; inactive = no such curve, though single readings can be large or run the other way; also: nearly all actives have a fitted effect of over 50% in size
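Fission yeast strain RE007, carrying one chromosomally integrated HIV-1 vpr copy, was seeded at OD 0.01 in PMG+AL medium with 23 nL pinned compound. After 24 h at 30 °C and 99% humidity, viability was read by BacTiter-Glo luminescence.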
FMDV antiviral = antivirals against foot and mouth disease virus; FMDV antiviral cell-based qHTS; Potency, µM (titrated, usually from 57.9 µM), most hits filed as inhibitors; 1.2% of 410,000 active; calls by dose curve; tested in HEK293T cells; also: read-out not given here; nearly all actives have a fitted effect of over 45% in size
FBPA Giardia inh = blocks Giardia fructose-bisphosphate aldolase activity; A8B2U2; purified Giardia FBPA; Potency, µM (doses to about 59.6 µM), most hits filed as inhibitors; 0.71% of 290,000 active; AID 2451; also: nearly all actives have a fitted effect of over 55% in size
Target sequence (A8B2U2 whole entry, looked up): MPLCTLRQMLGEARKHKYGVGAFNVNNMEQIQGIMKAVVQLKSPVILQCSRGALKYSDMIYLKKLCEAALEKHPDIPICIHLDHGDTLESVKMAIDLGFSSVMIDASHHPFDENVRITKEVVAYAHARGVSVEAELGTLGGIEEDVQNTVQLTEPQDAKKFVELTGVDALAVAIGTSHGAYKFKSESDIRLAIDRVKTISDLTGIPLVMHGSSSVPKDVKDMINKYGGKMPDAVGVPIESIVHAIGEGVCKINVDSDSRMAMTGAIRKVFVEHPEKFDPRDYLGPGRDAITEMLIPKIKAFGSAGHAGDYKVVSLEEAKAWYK
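Giardia FBPA (40 nM reagent) was preincubated 10 min at RT with compound (up to 57.5 uM final), then substrate plus GAPDH/TPI/NAD/arsenate coupling system with diaphorase/resazurin was added; resorufin fluorescence (525/598 nm) was read after 20 min.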
HCMV inh = human cytomegalovirus inhibition | HFF cells, HCMV-luciferase reporter, 72 h; active compounds read low | activity change, negative = inhibition, % at 57.5 µM | 4.5% of 410,000 active; in the data active = activity change below about -60%; inconclusive = no clear call, values can overlap the other calls; inactive = above about -39%
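Luciferase read-out from HCMV-luciferase-infected HFFs (MOI 1 PFU/cell) 72 h post infection at 37C; compounds added after 16 h cell attachment; activity normalized between buffer-only basal and Salinomycin (10uM) inhibitor controls.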
Tb PYK inh = inhibitors of Trypanosoma brucei pyruvate kinase | Q57TT1 | TbPYK enzyme, Kinase-Glo Plus ATP luminescence, 45 min | Potency, µM (doses to about 76.8 µM), actives largely listed as inhibitors | 0.12% of 410,000 active; also: nearly all actives have a fitted effect of over 50% in size
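Enzyme and substrate buffer are dispensed first and compound is pin-transferred. ADP at 130 uM final then starts the reaction, which runs 45 min at room temperature. Detection reagent is added for 10 min before luminescence is imaged.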
Sm TGR inh = S. mansoni TGR enzyme inhibition | 3% of 360,000 active | purified TGR, DTNB reduction, TNB absorbance 405 nm | Q962Y6 | AID 485364 | Potency, µM (doses to about 114 µM), most hits filed as inhibitors; also: nearly all actives have a fitted effect of over 60% in size
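TGR 20 nM + NADPH 100 uM (dispensed conc.), cpd preinc 15 min RT; start with NADPH (500 uM addition) then DTNB (15 mM addition). Kinetic TNB absorbance, 405 nm filter. Four-parameter Hill fit across titration.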
Of the large screens only hits and unclear results are named; the others gave an inactive call; ! = not active in a repeat. Unless noted, calls follow the shape of the dose curve; as a rule, active = well fitted curve in the direction sought with a large enough effect; inconclusive = small, poorly fitted or top-dose-only effect, or another doubt; inactive = no such curve, though single readings can be large; an effect the other way counts as inactive or inconclusive.

CCOc1ccc(C(=O)NCc2nc(-c3ccc(Cl)cc3)no2)cc1OCC	none (no result: RE007 growth inh, FBPA Giardia inh)
COc1ccc(OC)c(Nc2nc(-c3ccccc3O)nc3ccccc23)c1	none (no result: Sm TGR inh)
C[C@@H]1COc2cccc(N3CCCC3)c2S(=O)(=O)N1	none (no result: RE007 growth inh, FMDV antiviral, FBPA Giardia inh, Tb PYK inh, Sm TGR inh)
CCCn1nnc(NC(=O)c2ccc(-c3cccc(Cl)c3)o2)n1	none
CN(C)c1ccc(/C=N/NC(=O)c2ccc3c(c2)OCO3)cc1	HCMV inh -66
COc1ccc(NC(=O)CC2C(=O)N(c3cccc(OC)c3)C(=O)N2Cc2ccco2)cc1 (stereo unspecified)	FMDV antiviral inconclusive, Sm TGR inh 45µM
COC(=O)c1cc2sc(C)cc2n1Cc1cccc(OC)c1	none (no result: RE007 growth inh, FBPA Giardia inh)
O=C(Cc1cc(=O)[nH][nH]1)N/N=C/c1ccccc1Cl	none
OC1(c2cccc(C(F)(F)F)c2)CCN(c2ncnc3c2[nH]c2ccccc23)CC1	FMDV antiviral 28.2µM
COc1ccccc1CN1CC(C(=O)NCc2nc3ccccc3n2C)CCC1=O (stereo unspecified)	HCMV inh -64 (no result: FBPA Giardia inh)
COc1ccc(CN2CCCCCC2)cc1	none
CCN1CCCC1CNC(=O)c1cnn(-c2nccc(-c3cccs3)n2)c1C(C)C (stereo unspecified)	none (no result: RE007 growth inh, FBPA Giardia inh, HCMV inh, Tb PYK inh, Sm TGR inh)
O=C(NCC1CCCO1)c1cc2ccccc2cc1O (stereo unspecified)	none (no result: FBPA Giardia inh)
CC1CCN(C(CC(=O)c2ccccc2)C(=O)c2ccccc2)CC1 (stereo unspecified)	RE007 growth inh 4.5µM, HCMV inh -86, Tb PYK inh 20µM (no result: FBPA Giardia inh, Sm TGR inh)
O=C(c1ccc2c(=O)n(Cc3ccc(Cl)cc3)c(=S)[nH]c2c1)N1CCOCC1	FMDV antiviral inconclusive, FBPA Giardia inh inconclusive, HCMV inh -65
C[C@H]1[C@@H]2Cc3ccc(O)cc3[C@]1(C)CCN2C	none (no result: RE007 growth inh, FMDV antiviral, FBPA Giardia inh, HCMV inh, Sm TGR inh)
Cc1cccc(C)c1NC(=O)CSc1nc(-c2cccs2)cc(C(F)(F)F)n1	HCMV inh inconclusive (no result: RE007 growth inh, FBPA Giardia inh)
CCOC(=O)C1CCN(C(=O)Cn2ncc3c([nH]c4ccccc43)c2=O)CC1	HCMV inh -68!
O=C(/C=C/c1ccc(O)cc1)c1ccccc1	RE007 growth inh 50.1µM, Tb PYK inh inconclusive
C=CCSC1=C(C#N)C(c2ccccc2Cl)CC(=O)N1 (stereo unspecified)	none
CCN(CC)c1cc(CS(=O)c2ccccc2)nc(-c2ccccc2)n1 (stereo unspecified)	HCMV inh -61 (no result: FBPA Giardia inh, Sm TGR inh)
COc1cc(SC)ccc1C(=O)Nc1cccc(C)n1	none
